Laboratory results published in PubChem BioAssay (Tox21).
Calls of active or inactive are those of the source. Calls follow the shape of the dose curve; as a rule, active = well fitted activation curve with a large enough effect in the repeat runs; inconclusive = weak or mixed curves; inactive = flat fitted curve, though single readings scatter.
% is scaled to controls: 0 for no effect and ±100 for the full control effect.

Assay: A CellTox Green Cytotoxicity Assay to monitor cytotoxicity in HepG2 cells - 0 hour (AID 1224882); also: nearly all actives have a fitted effect of over 35% in size
Conditions: CellTox Green fluorescence; series mostly up to 76.8 µM
From the text: National Center for Advancing Translational Sciences [NCATS]
NIH Chemical Genomics Center [NCGC]
U.S. Environmental Protection Agency [EPA]
National Institutes of Environmental Health Sciences [NIEHS]
National Toxicology Program [NTP]
Cell-based models are critical for drug discovery. Determining the natural cytotoxic effects resulting from test compounds is an essential research activity. A CellTox Green Cytotoxicity Assay to monitor cytotoxicity in real time of continues cell culture during 40 hours of the compound treatment was used to screen Tox21 10K library compounds in HepG2 cells. CellTox Green Cytotoxicity Assay is a nonlytic, homogeneous, biofluorescent method to measure cytotoxicity in cell culture after experimental manipulation. The assay system uses a proprietary asymmetric cyanine dye that is excluded from viable cells but preferentially stains the dead cell's DNA. […] Viable cells produce no appreciable increases in fluorescence. Therefore, the fluorescence signal produced by the binding interaction with dead cell DNA is proportional to cytotoxicity.
The mixture of HepG2 cell suspension and reagents were dispensed at 600cells/6 ul/well in 1536-well tissue culture treated black solid bottom plates using a Multidrop dispenser. After the assay plates were incubated at a 37 C/5% CO2 incubator for 5 hours, 23 nL of compounds dissolved in DMSO, positive and negative controls was transferred to the assay plate by a pintool work station. The plates were incubated at 37 C for 40 hours. The fluorescence intensity were measured at 0h, 8h, 16h, 24h, 32h and 40h time points using ViewLux plate reader during compound treatment.
With `O=C(NC(=O)c1c(F)cccc1F)Nc1cc(Cl)c(F)c(Cl)c1F` the outcome was “inactive”.
In the case of `CCc1ccc(C2CCNCC2)cc1`, the outcome is reported as “inactive”.
With `CN(C)C1CCCCC1` the outcome was “inactive”.
In the case of `CC(=O)CN(CC(C)=O)N=O`, the outcome is reported as “inactive”.
For `NC(=O)CS(=O)C(c1ccccc1)c1ccccc1` (stereo not given), the outcome was “inactive”.
With `CC1=C2[C@H]3OC(=O)[C@@H](C)[C@@H]3CC[C@@]2(C)C=CC1=O` the outcome was “inactive”.
For `CC[C@H](O)C(C[C@H](C)N(C)C)(c1ccccc1)c1ccccc1`, the outcome was “inactive”.
In the case of `CCCN1CCC[C@@H]2Cc3[nH]ncc3C[C@H]21`, the outcome is reported as “inactive”.
In the case of `CCSC(=O)Cl`, the outcome is reported as “inactive”.
With `COc1cccc([C@@]2(O)CCCC[C@@H]2CN(C)C)c1` the outcome was “inactive”.
For `CN(C)CCc1c[nH]c2cccc(OP(=O)(O)O)c12`, the outcome was “inactive”.
With `COC(=O)c1ccccc1CS(=O)(=O)NC(=O)Nc1nc(OC)cc(OC)n1` the outcome was “inactive”.
With `Clc1nc(Cl)nc(Nc2ccccc2Cl)n1` the outcome was “inactive”.
With `CC[C@@H](CO)NC(=O)[C@@H]1C=C2c3cccc4[nH]cc(c34)C[C@H]2N(C)C1` the outcome was “inactive”.
In the case of `O=[N+]([O-])c1cccc(CCl)c1`, the outcome is reported as “inactive”.
With `CCCOC(=O)c1cncn1C(C)c1ccccc1` (stereo not given) the outcome was “inactive”.
In the case of `CCN[C@@H](C)Cc1cccc(C(F)(F)F)c1`, the outcome is reported as “inactive”.
For `CC(C)[N+](C)(CCC(C(N)=O)(c1ccccc1)c1ccccc1)C(C)C`, the outcome was “inactive”.
For `[O-][Br+2]([O-])O`, the outcome was “inactive”.
With `O=C(Cl)C(Cl)(Cl)Cl` the outcome was “inactive”.
For `CC(=O)OCC1=C(C(=O)O)N2C(=O)[C@@H](N)[C@H]2SC1`, the cytotoxicity was -8.52% [at 15.8 µM] (inactive).
With `ClCCCCCCCl` the outcome was “inactive”.
With `CCN(CCO)CCO` the outcome was “inactive”.
For `COc1cc(CCN)cc(OC)c1OC`, the outcome was “inactive”.
For `NNCc1ccccc1`, the outcome was “inactive”.
In the case of `CCc1cc(OC)c(C[C@H](C)N)cc1OC`, the outcome is reported as “inactive”.
In the case of `O=C(CCl)NCO`, the outcome is reported as “inactive”.
In the case of `S=C=S`, the outcome is reported as “inactive”.
With `CC(=NC#N)N(C)Cc1ccc(Cl)nc1` the outcome was “inactive”.
With `Cc1ccc(S(=O)(=O)N[C@@H](CCCCN)C(=O)CCl)cc1` the outcome was “inactive”.
For `CN(C)CCN(C)C`, the outcome was “inactive”.
For `C[C@H]1CCCC(=O)CCC/C=C/c2cc(O)cc(O)c2C(=O)O1`, the outcome was “inactive”.
With `CCOC(=O)NC(C)(C)Cc1ccc(Cl)cc1` the outcome was “inactive”.
With `CCOP(=O)(CN(CCO)CCO)OCC` the outcome was “inactive”.
For `COc1ccccc1OC`, the outcome was “inactive”.
In the case of `O=C1C2CC=CCC2C(=O)N1SC(Cl)(Cl)Cl` (stereo not given), the outcome is reported as “inactive”.
For `Cc1cc(OC(=O)N(C)C)nn1C(=O)N(C)C`, the outcome was “inactive”.
With `Brc1c(Br)c(Br)c(Br)c(Br)c1Br` the cytotoxicity was 0.332% [at 6.97 µM] (inactive).
In the case of `CCC(=O)OC1(c2ccccc2)CCN(C)CC1`, the outcome is reported as “inactive”.
For `COC[C@@H](NC(C)=O)C(=O)NCc1ccccc1`, the outcome was “inactive”.
